Key:
Test in all cases: DAPPL (digital affinity profiling via proximity ligation, sequencing); 10 mM Tris-HCl pH 7.5, 50 mM NaCl, 1 mM DTT, 4% glycerol, room temperature, 30 min; GST-TFs on glutathione beads, 16-mer random dsDNA library, 0.1% formaldehyde crosslink after washing; high values mean tight binding
Conditions in all cases: protein: recombinant; tags: N-terminal GST; dsDNA, one strand shown
ERG = target: T1, ERG (Homo sapiens, UniProt P11308 1-479)
T1 sequence: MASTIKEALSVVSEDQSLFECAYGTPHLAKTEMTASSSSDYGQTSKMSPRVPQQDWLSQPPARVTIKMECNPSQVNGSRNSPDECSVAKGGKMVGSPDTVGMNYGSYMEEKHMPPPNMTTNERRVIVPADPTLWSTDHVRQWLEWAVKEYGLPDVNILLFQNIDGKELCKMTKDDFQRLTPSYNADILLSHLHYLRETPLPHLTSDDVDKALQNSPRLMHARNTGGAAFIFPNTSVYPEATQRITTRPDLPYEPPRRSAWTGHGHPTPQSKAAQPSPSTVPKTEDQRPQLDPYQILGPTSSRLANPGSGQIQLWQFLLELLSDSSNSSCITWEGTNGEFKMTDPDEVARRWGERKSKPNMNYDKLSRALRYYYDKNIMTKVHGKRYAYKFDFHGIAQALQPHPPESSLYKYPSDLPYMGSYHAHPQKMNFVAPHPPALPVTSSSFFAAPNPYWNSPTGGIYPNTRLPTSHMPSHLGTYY
Method in brief: (§1)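 GST fusions of human transcription factors were expressed in yeast and captured with glutathione beads. Once given DNA barcodes and pooled alongside a tag-only sample, they were incubated for 30 min at room temperature with 200 nmole of a random double-stranded 16-mer DNA library in Tris/NaCl/DTT/glycerol buffer, then washed, crosslinked (0.1% formaldehyde), proximity-ligated, PCR-amplified and sequenced on an Illumina NextSeq500. The binding signal of each hexamer is its read frequency for a factor divided by its frequency for the tag-only sample.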

ELF1 = ELF1 (Homo sapiens, UniProt P32519 1-619)
Chain of ELF1 (P32519 whole entry): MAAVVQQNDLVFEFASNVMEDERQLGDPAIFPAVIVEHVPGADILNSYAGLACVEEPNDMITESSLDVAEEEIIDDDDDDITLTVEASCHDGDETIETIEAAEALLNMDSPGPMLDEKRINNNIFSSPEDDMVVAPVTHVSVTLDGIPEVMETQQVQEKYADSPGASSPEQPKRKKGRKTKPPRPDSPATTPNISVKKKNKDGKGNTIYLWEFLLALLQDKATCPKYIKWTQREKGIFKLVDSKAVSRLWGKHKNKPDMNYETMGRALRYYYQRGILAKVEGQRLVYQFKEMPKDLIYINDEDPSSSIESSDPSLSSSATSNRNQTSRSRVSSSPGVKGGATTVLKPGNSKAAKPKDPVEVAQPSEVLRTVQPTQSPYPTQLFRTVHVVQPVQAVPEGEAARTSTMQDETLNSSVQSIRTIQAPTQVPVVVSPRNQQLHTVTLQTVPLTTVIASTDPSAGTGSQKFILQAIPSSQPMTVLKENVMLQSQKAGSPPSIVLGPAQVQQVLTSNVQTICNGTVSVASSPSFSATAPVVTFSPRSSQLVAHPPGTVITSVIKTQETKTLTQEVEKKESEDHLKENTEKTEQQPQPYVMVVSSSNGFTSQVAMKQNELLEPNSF
Method in brief: as §1

EHF = target: T2, EHF (Homo sapiens, UniProt Q9NZC4 1-300)
T2 sequence: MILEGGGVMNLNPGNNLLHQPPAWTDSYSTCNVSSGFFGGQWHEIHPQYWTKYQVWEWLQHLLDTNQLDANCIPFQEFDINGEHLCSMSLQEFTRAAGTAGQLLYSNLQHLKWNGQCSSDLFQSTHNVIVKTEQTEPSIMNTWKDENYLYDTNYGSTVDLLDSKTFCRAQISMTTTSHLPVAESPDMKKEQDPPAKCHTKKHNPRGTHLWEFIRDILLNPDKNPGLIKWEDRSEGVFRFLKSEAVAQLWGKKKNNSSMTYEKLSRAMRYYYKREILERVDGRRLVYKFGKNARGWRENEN
Method in brief: as §1

ELK3 = target: T3, ELK3 (Homo sapiens, UniProt P41970 1-407)
T3 sequence: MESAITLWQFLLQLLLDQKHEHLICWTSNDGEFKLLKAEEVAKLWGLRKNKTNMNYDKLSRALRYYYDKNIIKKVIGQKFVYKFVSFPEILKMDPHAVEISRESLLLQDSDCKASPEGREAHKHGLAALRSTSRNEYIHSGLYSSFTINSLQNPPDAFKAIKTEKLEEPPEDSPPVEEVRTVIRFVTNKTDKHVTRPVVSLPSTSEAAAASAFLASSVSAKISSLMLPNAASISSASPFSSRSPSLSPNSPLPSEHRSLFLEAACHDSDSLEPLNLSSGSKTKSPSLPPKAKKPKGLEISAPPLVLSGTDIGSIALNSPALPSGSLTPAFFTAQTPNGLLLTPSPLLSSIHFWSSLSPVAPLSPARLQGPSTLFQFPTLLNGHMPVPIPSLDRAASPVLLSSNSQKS
Method in brief: as §1

ETV5 = ETV5 (Homo sapiens, UniProt P41161 1-510)
Chain of ETV5 (P41161 whole entry): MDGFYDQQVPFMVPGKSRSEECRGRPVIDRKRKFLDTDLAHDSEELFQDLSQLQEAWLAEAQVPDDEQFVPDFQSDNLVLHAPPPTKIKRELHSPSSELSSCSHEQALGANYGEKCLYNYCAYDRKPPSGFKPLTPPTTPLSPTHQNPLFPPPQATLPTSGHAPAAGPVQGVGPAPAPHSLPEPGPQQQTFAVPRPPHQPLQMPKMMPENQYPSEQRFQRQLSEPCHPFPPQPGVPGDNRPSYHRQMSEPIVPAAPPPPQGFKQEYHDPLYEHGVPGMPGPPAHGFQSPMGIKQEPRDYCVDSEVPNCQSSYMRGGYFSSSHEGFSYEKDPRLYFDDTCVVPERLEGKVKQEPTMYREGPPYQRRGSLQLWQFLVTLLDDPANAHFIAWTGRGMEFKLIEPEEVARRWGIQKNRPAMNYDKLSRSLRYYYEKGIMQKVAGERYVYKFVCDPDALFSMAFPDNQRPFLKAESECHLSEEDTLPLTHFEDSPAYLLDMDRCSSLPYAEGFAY
Method in brief: as §1

ELK4 = target: T4, ELK4 (Homo sapiens, UniProt P28324-2 1-405)
T4 sequence: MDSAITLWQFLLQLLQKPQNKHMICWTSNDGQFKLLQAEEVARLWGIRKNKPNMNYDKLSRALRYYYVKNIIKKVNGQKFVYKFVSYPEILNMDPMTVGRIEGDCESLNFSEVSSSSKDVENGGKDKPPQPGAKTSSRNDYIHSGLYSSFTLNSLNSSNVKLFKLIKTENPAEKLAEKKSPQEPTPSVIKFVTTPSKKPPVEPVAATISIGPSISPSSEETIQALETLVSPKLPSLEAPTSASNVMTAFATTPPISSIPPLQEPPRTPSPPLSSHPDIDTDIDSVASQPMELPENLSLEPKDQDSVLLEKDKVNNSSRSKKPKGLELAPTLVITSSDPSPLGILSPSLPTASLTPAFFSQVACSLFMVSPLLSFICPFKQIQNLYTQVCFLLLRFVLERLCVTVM
Method in brief: as §1

ETV1 = ETV1 (Homo sapiens, UniProt P50549 1-477)
Chain of ETV1 (P50549 whole entry): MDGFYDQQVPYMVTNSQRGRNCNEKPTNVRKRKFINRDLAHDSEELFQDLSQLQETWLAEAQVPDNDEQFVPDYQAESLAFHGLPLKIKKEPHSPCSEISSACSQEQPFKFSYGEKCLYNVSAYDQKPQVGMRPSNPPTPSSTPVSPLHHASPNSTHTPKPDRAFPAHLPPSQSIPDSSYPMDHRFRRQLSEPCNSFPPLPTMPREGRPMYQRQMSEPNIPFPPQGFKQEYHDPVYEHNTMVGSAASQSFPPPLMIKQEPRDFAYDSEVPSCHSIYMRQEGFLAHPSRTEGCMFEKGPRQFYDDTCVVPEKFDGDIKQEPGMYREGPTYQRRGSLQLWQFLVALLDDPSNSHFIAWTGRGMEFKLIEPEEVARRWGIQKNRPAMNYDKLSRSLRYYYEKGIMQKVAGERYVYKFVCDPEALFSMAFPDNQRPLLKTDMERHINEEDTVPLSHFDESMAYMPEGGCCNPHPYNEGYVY
Method in brief: as §1

ERF = target: T5, ERF (Homo sapiens, UniProt P50548 1-548)
T5 sequence: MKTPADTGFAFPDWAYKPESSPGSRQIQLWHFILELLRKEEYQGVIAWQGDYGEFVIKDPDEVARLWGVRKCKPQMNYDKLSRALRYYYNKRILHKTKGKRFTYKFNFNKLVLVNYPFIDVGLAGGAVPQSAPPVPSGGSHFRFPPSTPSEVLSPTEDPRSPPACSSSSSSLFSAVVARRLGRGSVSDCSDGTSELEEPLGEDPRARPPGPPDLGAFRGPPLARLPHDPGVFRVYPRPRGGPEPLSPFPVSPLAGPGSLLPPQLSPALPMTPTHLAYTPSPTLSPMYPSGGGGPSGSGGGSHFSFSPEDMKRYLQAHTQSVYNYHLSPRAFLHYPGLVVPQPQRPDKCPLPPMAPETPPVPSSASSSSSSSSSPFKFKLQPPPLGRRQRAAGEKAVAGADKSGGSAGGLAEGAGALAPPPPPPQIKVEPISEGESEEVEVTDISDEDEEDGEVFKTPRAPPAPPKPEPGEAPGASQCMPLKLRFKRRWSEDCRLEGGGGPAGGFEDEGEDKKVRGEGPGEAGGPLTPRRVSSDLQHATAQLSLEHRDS
Method in brief: as §1

ETV3L = target: T6, ETV3L (Homo sapiens, UniProt Q6ZN32 1-361)
T6 sequence: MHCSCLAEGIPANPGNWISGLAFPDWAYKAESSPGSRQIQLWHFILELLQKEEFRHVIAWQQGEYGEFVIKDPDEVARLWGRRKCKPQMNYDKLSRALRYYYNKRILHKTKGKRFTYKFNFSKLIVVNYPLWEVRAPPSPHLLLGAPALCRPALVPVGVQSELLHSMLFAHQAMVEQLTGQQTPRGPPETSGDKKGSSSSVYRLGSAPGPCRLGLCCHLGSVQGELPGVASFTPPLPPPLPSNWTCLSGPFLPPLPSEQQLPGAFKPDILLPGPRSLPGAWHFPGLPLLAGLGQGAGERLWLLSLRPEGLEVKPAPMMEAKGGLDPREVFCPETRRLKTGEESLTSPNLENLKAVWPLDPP
Method in brief: as §1

ETS2 = target: T7, ETS2 (Homo sapiens, UniProt P15036 1-469)
T7 sequence: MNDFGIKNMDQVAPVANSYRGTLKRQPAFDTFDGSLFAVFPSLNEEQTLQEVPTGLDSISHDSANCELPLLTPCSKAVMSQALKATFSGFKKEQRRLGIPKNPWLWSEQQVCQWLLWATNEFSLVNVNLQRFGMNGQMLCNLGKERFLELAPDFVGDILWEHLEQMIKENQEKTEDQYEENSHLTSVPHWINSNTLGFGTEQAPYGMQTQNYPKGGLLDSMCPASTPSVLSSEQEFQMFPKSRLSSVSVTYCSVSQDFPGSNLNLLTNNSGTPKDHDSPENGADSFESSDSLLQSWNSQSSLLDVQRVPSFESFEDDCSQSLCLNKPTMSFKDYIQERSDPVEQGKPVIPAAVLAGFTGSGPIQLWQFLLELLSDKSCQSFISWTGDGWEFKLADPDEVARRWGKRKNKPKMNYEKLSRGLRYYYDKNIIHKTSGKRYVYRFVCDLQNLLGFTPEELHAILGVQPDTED
Method in brief: as §1

SPDEF = target: T8, SPDEF (Homo sapiens, UniProt O95238 1-335)
T8 sequence: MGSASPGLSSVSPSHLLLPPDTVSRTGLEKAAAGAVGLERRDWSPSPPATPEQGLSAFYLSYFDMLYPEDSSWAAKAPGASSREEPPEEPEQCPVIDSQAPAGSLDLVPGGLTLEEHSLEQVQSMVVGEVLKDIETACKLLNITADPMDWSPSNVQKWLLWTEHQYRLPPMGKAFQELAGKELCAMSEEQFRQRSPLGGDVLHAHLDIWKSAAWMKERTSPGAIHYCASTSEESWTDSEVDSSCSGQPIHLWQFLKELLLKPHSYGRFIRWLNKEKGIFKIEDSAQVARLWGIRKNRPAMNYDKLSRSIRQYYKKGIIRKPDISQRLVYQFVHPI
Method in brief: as §1

ETV7 = target: T9, ETV7 (Homo sapiens, UniProt Q9Y603 1-341)
T9 sequence: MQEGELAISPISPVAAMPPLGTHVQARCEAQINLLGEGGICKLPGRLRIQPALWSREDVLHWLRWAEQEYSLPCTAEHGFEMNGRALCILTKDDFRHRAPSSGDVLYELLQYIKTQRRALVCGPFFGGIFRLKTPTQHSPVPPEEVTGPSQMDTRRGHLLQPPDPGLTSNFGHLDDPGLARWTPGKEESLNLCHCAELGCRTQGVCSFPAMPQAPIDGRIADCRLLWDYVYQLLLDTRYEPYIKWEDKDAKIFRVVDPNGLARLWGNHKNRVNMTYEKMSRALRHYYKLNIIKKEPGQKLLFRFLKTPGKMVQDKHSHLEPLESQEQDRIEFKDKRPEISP
Method in brief: as §1

ETV6 = ETV6 (Homo sapiens, UniProt P41212 1-452)
Chain of ETV6 (P41212 whole entry): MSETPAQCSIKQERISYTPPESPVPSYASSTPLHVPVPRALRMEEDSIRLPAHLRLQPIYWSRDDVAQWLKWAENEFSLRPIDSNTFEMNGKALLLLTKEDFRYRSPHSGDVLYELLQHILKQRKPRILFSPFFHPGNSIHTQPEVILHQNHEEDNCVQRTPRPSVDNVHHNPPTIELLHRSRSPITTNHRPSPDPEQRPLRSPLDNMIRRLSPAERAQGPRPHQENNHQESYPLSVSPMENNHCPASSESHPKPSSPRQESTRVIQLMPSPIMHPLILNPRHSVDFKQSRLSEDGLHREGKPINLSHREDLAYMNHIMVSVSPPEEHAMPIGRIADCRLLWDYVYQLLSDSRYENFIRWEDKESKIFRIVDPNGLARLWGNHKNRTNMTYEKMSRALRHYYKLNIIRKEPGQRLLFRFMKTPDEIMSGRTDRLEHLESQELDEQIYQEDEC
Method in brief: as §1

GABPA = target: T10, GABPA (Homo sapiens, UniProt Q06546 1-454)
T10 sequence: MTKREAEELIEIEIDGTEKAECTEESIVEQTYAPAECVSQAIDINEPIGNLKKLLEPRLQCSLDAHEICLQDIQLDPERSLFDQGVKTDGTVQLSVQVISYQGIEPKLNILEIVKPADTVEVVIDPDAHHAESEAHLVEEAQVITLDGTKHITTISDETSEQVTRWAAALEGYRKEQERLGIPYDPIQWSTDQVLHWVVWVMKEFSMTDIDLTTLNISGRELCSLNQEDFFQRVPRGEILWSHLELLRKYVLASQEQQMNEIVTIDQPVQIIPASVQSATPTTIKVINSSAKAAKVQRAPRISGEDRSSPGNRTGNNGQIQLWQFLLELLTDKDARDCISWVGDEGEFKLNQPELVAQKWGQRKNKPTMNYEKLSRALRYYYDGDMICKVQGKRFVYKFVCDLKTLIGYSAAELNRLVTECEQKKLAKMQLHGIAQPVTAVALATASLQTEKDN
Method in brief: as §1

TCACGG
binding signal (ERG): 1.02 fold enrichment (6-mer frequency, TF over GST control) | binding signal (ELF1): 1.06 fold enrichment (6-mer frequency, TF over GST control) | binding signal (EHF): 1.08 fold enrichment (6-mer frequency, TF over GST control) | binding signal (ELK3): 1 fold enrichment (6-mer frequency, TF over GST control) | binding signal (ETV5): 1.04 fold enrichment (6-mer frequency, TF over GST control) | binding signal (ELK4): 1.02 fold enrichment (6-mer frequency, TF over GST control) | binding signal (ETV1): 1.09 fold enrichment (6-mer frequency, TF over GST control) | binding signal (ERF): 1.06 fold enrichment (6-mer frequency, TF over GST control) | binding signal (ETV3L): 1.02 fold enrichment (6-mer frequency, TF over GST control) | binding signal (ETS2): 1.04 fold enrichment (6-mer frequency, TF over GST control) | binding signal (SPDEF): 1.1 fold enrichment (6-mer frequency, TF over GST control) | binding signal (ETV7): 1.04 fold enrichment (6-mer frequency, TF over GST control) | binding signal (ETV6): 1.05 fold enrichment (6-mer frequency, TF over GST control)

CGAAGG
binding signal (GABPA): 1 fold enrichment (6-mer frequency, TF over GST control) | binding signal (EHF): 1.03 fold enrichment (6-mer frequency, TF over GST control) | binding signal (ETV5): 1.05 fold enrichment (6-mer frequency, TF over GST control) | binding signal (ELK4): 1.06 fold enrichment (6-mer frequency, TF over GST control)

From publication PMC7862700, “An all-to-all approach to the identification of sequence-specific readers for epigenetic DNA modifications on cytosine”
